# From the supplement of paper PMC10338343
# ± gives the standard deviation.
# How the values were obtained:
# [1] = system: MILI (PIWIL2) piRISC loaded with L1MC piRNA (26 nt); assay: pre-steady-state target cleavage rate (min^-1); guide: L1MC piRNA 5'p-UAACUAAAUACUAUGCAAGCUGUAGG; higher = faster piRNA-guided slicing of the target;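 note: 1 nM active piRISC with 0.1 nM target library at 33 °C single turnover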
# In short: (§1)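 At 33 °C in HEPES–potassium acetate buffer, a transcribed, DNA-blocked target RNA library […] was exposed for 0–8 or 0–960 min to 1 nM active affinity-purified piRISC carrying a single synthetic guide, with or without 500 nM GTSF1 partner protein. Uncleaved targets were sequenced and normalised to depth and to weakly complementary targets. With three trials pooled and k3 capped at 0.0001 min^-1, a burst-and-steady-state fit produced the pre-steady-state cleavage rate.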
# [2] = system: EfPiwi piRISC loaded with L1MC piRNA (26 nt); assay: pre-steady-state target cleavage rate (min^-1); auxiliary factor: 500 nM Ephydatia muelleri Gtsf1; guide: L1MC piRNA 5'p-UAACUAAAUACUAUGCAAGCUGUAGG; MIWI and MILI are mouse PIWI proteins and EfPiwi is from a freshwater sponge; tags in brackets are library labels; higher = faster piRNA-guided slicing of the target
# In short: as §1
# [3] = auxiliary factor: 500 nM mouse GTSF1
# [4] = auxiliary factor: none (no GTSF1)
Sequence,"pre-steady-state target cleavage rate [1, 3]",pre-steady-state target cleavage rate [2],"pre-steady-state target cleavage rate [1, 4]"
UCCUCCUACAGCUAGCAUAGUAUUUUGUUA,0.151 ± 0.019,0.0077 ± 0.0035,–
UCCUCCUACAGCUUGCAUUGUAUUUAGAAA,0.0778 ± 0.019,0.00363 ± 0.0015,–
UCCUGGAACACCUUGCAUAGUAUUAAGUUA,0.189 ± 0.034,0.00303 ± 0.0027,–
UCCUGGAACUGCUUGCAUACUAUUUAGUUA,0.076 ± 0.01,0.0046 ± 0.0019,–
UCCUGGUACUGCUUGCAUAGUAUAUAGUUA,0.168 ± 0.044,0.01 ± 0.0048,–
UCCUGGUACAGCUUGCUUAGUAUUUAGAUA,0.122 ± 0.024,0.00305 ± 0.0025,–
UCCUCCUACAGCUUGCAUAGAAUUUUGUUA,0.0525 ± 0.013,0.00325 ± 0.0016,–
UCCUGGAACACCUUGCAUAGUAUUUAGAUA,0.183 ± 0.043,0.0026 ± 0.0026,–
UCCUGGAACAGCUUGCAUAGUUAUUAGUAA,0.0204 ± 0.0084,0.00454 ± 0.0037,–
UCCUGCUACAGCUUGCAUAGUAUUUGUUA,0.124 ± 0.028,0.00505 ± 0.002,–
UCCUGCUACAGCUAGCAUAGUAUUUACUUA,0.351 ± 0.051,0.00364 ± 0.0025,–
UCCUGGAUCAGCUUGCAUAGUAUUGAGUUA,0.227 ± 0.039,0.00662 ± 0.0024,–
UCCUGGAUGAGCUUGCAUAGUAUUUAUUA,0.0142 ± 0.0067,0.00268 ± 0.0022,–
UCCUCCUACACCUUGCAUAGUAUUUACAAA,0.127 ± 0.032,0.00304 ± 0.0025,–
UCCUCCUAGAGCUUGCAUAGUAUUUUGUUA,0.251 ± 0.029,0.006 ± 0.0024,–
UCCUGGAUGUGGAUGCAUAGUAUUUAGAAA,0.013 ± 0.0055,0.00388 ± 0.0027,–
UCCUGGAUGAGCUUGCAUUGUAUUUAGAUA,0.156 ± 0.038,0.00248 ± 0.0021,–
UCCUCCUACAGCUUGGAUAGUAUUUACUUA,0.0993 ± 0.024,0.00254 ± 0.0019,–
UCCUCCUACAGCUUGGUUAGUAUUUAGAAA,0.081 ± 0.016,0.00231 ± 0.0022,–
UCCUCCUACAGCUUGCAUACUAUUUAGAUA,0.0353 ± 0.01,0.00315 ± 0.0027,–

Sequence,"pre-steady-state target cleavage rate [1, 3]",pre-steady-state target cleavage rate [2],"pre-steady-state target cleavage rate [1, 4]"
UCCUGCUACAGCUUGCAUAGUAUUAAGAUA,0.019 ± 0.0078,0.00501 ± 0.0016,–
UCCUCCAUGAGCUUGCAUAGUAUUUACAAA,0.0266 ± 0.0095,0.00312 ± 0.0024,–
UCCUCCUACAGCUUGCAAUAGUAUUUAGUUA,0.0415 ± 0.01,0.0427 ± 0.014,–
UCCUGCUACAGCUUGCAUAGUAUUUAGUAA,0.182 ± 0.024,0.00553 ± 0.0022,–
UCCUCCUACAGCUUGCAAAGUAUUAAGUUA,0.0872 ± 0.014,0.00696 ± 0.0033,–
UCCUGCUACAGCUAGCAUAGUAUUUAGUAA,0.212 ± 0.019,0.00623 ± 0.002,–
UCCUCCUACAGCUUGCAUAGUAAAAAGUUA,0.0965 ± 0.016,0.00301 ± 0.0021,–
UCCUGGAACAGCUUGCAUAGGUAUUUAGUUA,–,0.00262 ± 0.0026,0.00517 ± 0.0026
UCCUGGUACAGCUAGCAUAGUAUUUAGAUA,0.0905 ± 0.022,0.00618 ± 0.0029,–
UCCUGCUACAGCUUGCAUAGUAUAUUGUUA,0.187 ± 0.036,0.00351 ± 0.0021,–
UCCUGGUACAGCUUGCAUAGAAUUUAGUUA,0.229 ± 0.08,0.00314 ± 0.0023,–
UCCUGGAUGAGCUUCCAUAGUAUUUAGUAA,0.0143 ± 0.0073,0.00253 ± 0.0019,–
UCCUGCAUCAGCUUGCAUAGUAUUUACAAA,0.126 ± 0.025,0.00323 ± 0.0016,–
UCCUGCUACAGCUUGCAUAGUCUUUAGUUA,0.122 ± 0.019,0.00416 ± 0.001,–
UCCUGCUUCAGCUUGCAUAGUAUUUAGAAA,0.195 ± 0.037,0.00434 ± 0.0021,–
UCCUCCAACAGCUUGCAUAGAAUUUAGUUA,0.07 ± 0.014,0.00468 ± 0.0016,–
UCCUGGAUCACCUUGCAUAGUAUUUAGAUA,0.111 ± 0.025,0.00551 ± 0.005,–
UCCUGGAAGAGCUUGCAUAGUAUUUAGAAA,0.109 ± 0.025,0.00533 ± 0.002,–
UCCUGGAUCACGAUGCAUAGUAUUUAGUAA,0.173 ± 0.016,0.00397 ± 0.0033,–
UCCUGGAAGAGCUUGCAUAGAAUUUAGUUA,0.0498 ± 0.011,0.00403 ± 0.0018,–

Sequence,"pre-steady-state target cleavage rate [1, 3]",pre-steady-state target cleavage rate [2],"pre-steady-state target cleavage rate [1, 4]"
UCCUCCUACAGCUUGCAUAGUAUUUAUUA,0.0949 ± 0.023,0.00539 ± 0.0031,–
UCCUGGUACAGCUUGCAUAGUAAUAAGUUA,0.204 ± 0.033,0.00546 ± 0.0031,–
UCCUGCUACAGCUUGCAUAGUAAUUAGAAA,0.0259 ± 0.0091,0.00362 ± 0.0016,–
UCCUGGAACAGCUUGCAUAGUUUUUAGUAA,0.0664 ± 0.015,0.00724 ± 0.0029,–
UCCUGGAACAGCUUGCAUAGUAUUUAUUUA,0.113 ± 0.026,0.00534 ± 0.0034,–
UCCUCCUACUGCUUGCAUAGUAUUUAGUAA,0.126 ± 0.017,0.00527 ± 0.0023,–
UCCUGGAUGUGCUUGCAUAUUAUUUAGUUA,0.0346 ± 0.0073,0.00647 ± 0.0022,–
UCCUGGAACAGCUUGCAUAGUAUUUUGAAA,0.0888 ± 0.027,0.00294 ± 0.0022,–
UCCUGGAUGUCGAACCAUAGUAUUUAGGUA,–,< 0.0001,< 0.0001
UCCUGGAAGAGCUUGCAUAGUAUUUACAAA,0.0536 ± 0.02,0.00396 ± 0.0018,–
UCCUGCUAGAGCUUGCAUAGAAUUUAGUUA,0.0404 ± 0.0063,0.0043 ± 0.0014,–
UCCUGGAACAGCUUGCAUAGUAUUAAGAUA,0.0769 ± 0.019,0.00257 ± 0.0022,–
UCCUGGAUGUGCUUGGCAUAGUAUUUAGUUA,0.19 ± 0.057,0.00458 ± 0.0029,–
UCCUGCUACAGCUUGCAUAGUAUUUUCAAA,0.137 ± 0.041,0.00277 ± 0.0021,–
UCCUGGAACAGCUUGCAUACUAUUUAGUAA,0.0934 ± 0.025,0.00398 ± 0.0022,–
UCCUGGAUCAGCUUGCAUAGUAAUUUGUUA,0.114 ± 0.025,0.00366 ± 0.002,–
UCCUGGAACAGCUUGGAUAGUUUUUAGUUA,0.0453 ± 0.0097,0.00298 ± 0.0022,–
UCCUCCUACAGCUAGCAUAGUAUUUACAAA,0.0849 ± 0.018,0.00397 ± 0.0031,–
UCCUGCUACAGCUUGCAUAGUAUUUAGUAUA,0.292 ± 0.044,0.00675 ± 0.0019,–
UCCUGGAUGAGCUUGCAUAGUAUUUCGUUA,0.0995 ± 0.028,0.00352 ± 0.0019,–
